Among the data in PubChem BioAssay (Tox21) are outcome and Potency values, retold here.

A short description of assay [1]: qHTS assay to identify small molecule agonists of the peroxisome proliferator-activated receptor delta (PPARd) signaling pathway - cell viability counter screen (AID 743211). Also: nearly all actives have a fitted effect of over 55% in size. The essentials: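 Luminescent ATP viability assay (CellTiter-Glo, 30 min RT) in UAS-bla HEK293H cells carrying the PPAR delta reporter construct, 3000 cells/well, after a 17 h compound treatment at 37 C.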
A general note: qHTS replaces the single test concentration by a dilution series.

The target of assay [2] is Peroxisome proliferator-activated receptor delta (Homo sapiens) (UniProt Q03181). Nature of the assay: qHTS assay to identify small molecule agonists of the peroxisome proliferator-activated receptor delta (PPARd) signaling pathway (AID 743212; calls by dose curve). The essentials: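 GeneBLAzer UAS-bla HEK293H cells carrying a PPARδ construct were exposed to compounds at 37 °C. Beta-lactamase activity was read by FRET fluorescence after 2 h at room temperature with LiveBLAzer B/G substrate.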

A short description of assay [3]: qHTS assay to identify small molecule antagonists of the peroxisome proliferator-activated receptor delta (PPARd) signaling pathway - cell viability counter screen (AID 743213). Also: nearly all actives have a fitted effect of over 50% in size. The essentials:
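HEK293H PPARd UAS-bla cells, 5 h pre-incubation, compound + L165041 300 nM final, 17 h 37 C; B/G FRET substrate 2 h RT; then CellTiter-Glo 30 min RT, luminescence.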

Assay [4] has as its target Peroxisome proliferator-activated receptor delta (Homo sapiens) (UniProt Q03181). Nature of the assay: qHTS assay to identify small molecule antagonists of the peroxisome proliferator-activated receptor delta (PPARd) signaling pathway (AID 743215; active = well fitted inhibition curve with a large enough effect in the signal ratio in the repeat runs, not every such curve was filed as active; the % refers to the signal ratio;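 also: cells stimulated with agonist L165041 at 300 nM final during compound exposure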; also: potency is read from the fitted curve at half-maximal effect). The method, boiled down: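 Read-out is beta-lactamase FRET fluorescence, measured 2 h after substrate addition at room temperature. Beforehand, UAS-bla HEK293H cells carrying the PPARd reporter were exposed to compounds with L165041 at 300 nM final for 17 h at 37 C.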

Assay [5] concerns the target Bile acid receptor (Homo sapiens) (UniProt Q96RI1). Nature of the assay: qHTS assay to identify small molecule antagonists of the farnesoid-X-receptor (FXR) signaling pathway (AID 743217; active = well fitted inhibition curve with a large enough effect in the signal ratio in the repeat runs, not every such curve was filed as active; the % refers to the signal ratio). The essentials: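 HEK 293T FXR-UAS-bla, 5000 cells/well; compound + CDCA 50 uM final; 16 h, 37 °C; B/G FRET substrate 2 h RT; fluorescence.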
A short description of assay [6]: qHTS assay to identify small molecule agonists of the farnesoid-X-receptor (FXR) signaling pathway - cell viability counter screen (AID 743218). Also: nearly all actives have a fitted effect of over 45% in size. The method, boiled down:
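HEK 293T FXR-bla cells; 5 h pre-incubation, 16 h compound exposure at 37 C; LiveBLAzer substrate 2 h RT, then CellTiter-Glo 30 min RT, luminescence.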

Assay [7] has as its target Bile acid receptor (Homo sapiens) (UniProt Q96RI1). Kind of assay: qHTS assay to identify small molecule agonists of the farnesoid-X-receptor (FXR) signaling pathway (AID 743220; active = well fitted activation curve with a large enough effect in the signal ratio in the repeat runs, not every such curve was filed as active; the % refers to the signal ratio). The essentials:
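Beta-lactamase reporter under UAS control in GeneBLAzer FXR HEK 293T cells (5000/well) measured with LiveBLAzer FRET substrate after 2 h at room temperature. Compound exposure lasted 16 h at 37C.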

Assay [8] in a line: qHTS assay to identify small molecule antagonists of the farnesoid-X-receptor (FXR) signaling pathway - cell viability counter screen (AID 743221; active = well fitted cell-killing curve with a large enough effect in the repeat runs, not every such curve was filed as active; also: nearly all actives have a fitted effect of over 50% in size). The essentials:
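In GeneBLAzer FXR-UAS-bla HEK 293T cells stimulated with 50 uM chenodeoxycholic acid (final), compounds acted for 16 h at 37 C. Viability was assessed afterwards by CellTiter-Glo luminescence.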

In assay [9] the target is Vitamin D3 receptor (Homo sapiens) (UniProt P11473). Nature of the assay: qHTS assay to identify small molecule agonists of the vitamin D receptor (VDR) signaling pathway (AID 743222; calls by dose curve). The method, boiled down: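 VDR-bla cells, 2,000/well; 4 h preincubation 37C; cpd (DMSO) 16 h; LiveBLAzer B/G substrate 2 h RT; fluorescence intensity read.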
Assay [10] shares this target. Kind of assay: qHTS assay to identify small molecule antagonists of the vitamin D receptor (VDR) signaling pathway (AID 743223; active = well fitted inhibition curve with a large enough effect in the signal ratio in the repeat runs, not every such curve was filed as active; the % refers to the signal ratio). The method, boiled down:
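Agonist 1alpha,25-dihydroxyvitamin D3 (3 nM in well) was added with each compound to VDR-bla cells preincubated 4 h. Cells stood 16 h at 37C, then FRET substrate 2 h at room temperature; fluorescence intensity recorded.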

Values joined by “and” are separate entries in the source; they are usually repeats but may differ in a detail not shown here. Identical values can stand only once. Results filed as inconclusive are left out. The source holds several records for some structures; these can differ, active in one and inactive in another. Active and inactive are the calls of the source. Unless noted, calls follow the shape of the dose curve; as a rule, active = well fitted curve in the direction sought with a large enough effect in the repeat runs; inconclusive = weak or mixed curves; inactive = no such curve, though single readings can be large; an effect the other way counts as inactive or inconclusive.

Chain of Peroxisome proliferator-activated receptor delta (Homo sapiens) (Q03181 whole entry, looked up): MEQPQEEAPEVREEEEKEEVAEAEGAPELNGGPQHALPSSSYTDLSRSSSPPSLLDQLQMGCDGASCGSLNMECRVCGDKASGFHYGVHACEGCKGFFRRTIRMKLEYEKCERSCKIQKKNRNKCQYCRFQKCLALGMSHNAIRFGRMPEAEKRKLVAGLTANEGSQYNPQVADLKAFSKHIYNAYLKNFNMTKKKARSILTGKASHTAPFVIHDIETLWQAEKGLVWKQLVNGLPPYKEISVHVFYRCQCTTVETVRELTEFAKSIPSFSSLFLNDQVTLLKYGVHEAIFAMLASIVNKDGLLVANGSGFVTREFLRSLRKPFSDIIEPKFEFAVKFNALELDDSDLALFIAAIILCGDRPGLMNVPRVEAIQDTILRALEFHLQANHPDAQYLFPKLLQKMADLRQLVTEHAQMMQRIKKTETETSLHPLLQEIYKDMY
Chain of Bile acid receptor (Homo sapiens) (Q96RI1 whole entry, looked up): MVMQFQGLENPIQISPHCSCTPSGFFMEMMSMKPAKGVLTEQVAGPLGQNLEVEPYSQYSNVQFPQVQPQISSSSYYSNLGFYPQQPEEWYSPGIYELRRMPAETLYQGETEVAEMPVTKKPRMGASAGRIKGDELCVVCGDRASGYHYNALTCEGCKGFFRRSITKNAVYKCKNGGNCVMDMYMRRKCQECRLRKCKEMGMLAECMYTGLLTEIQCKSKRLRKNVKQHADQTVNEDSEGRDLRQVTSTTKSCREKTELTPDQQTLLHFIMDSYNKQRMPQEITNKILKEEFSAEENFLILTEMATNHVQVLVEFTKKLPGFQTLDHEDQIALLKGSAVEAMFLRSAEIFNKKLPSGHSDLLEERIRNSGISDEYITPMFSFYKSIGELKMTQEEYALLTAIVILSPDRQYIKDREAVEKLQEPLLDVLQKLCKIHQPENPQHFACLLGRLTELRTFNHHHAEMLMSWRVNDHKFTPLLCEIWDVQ
Chain of Vitamin D3 receptor (Homo sapiens) (P11473 whole entry, looked up): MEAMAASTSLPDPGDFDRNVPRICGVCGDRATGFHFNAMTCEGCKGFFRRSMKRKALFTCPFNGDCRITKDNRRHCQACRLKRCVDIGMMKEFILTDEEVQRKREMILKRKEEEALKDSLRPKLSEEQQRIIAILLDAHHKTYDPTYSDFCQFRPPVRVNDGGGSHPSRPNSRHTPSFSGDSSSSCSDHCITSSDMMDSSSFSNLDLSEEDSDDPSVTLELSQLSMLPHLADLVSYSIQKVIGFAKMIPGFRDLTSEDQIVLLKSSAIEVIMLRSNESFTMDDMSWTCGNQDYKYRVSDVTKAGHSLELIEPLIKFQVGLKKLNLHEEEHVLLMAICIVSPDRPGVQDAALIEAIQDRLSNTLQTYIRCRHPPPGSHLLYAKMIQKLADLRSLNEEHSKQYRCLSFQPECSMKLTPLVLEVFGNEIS

For `O=C(O)CCCCCCCCCCC(=O)O`, the molecule was called inactive in assay [1], in assay [2], in [3], in [5] and in [7]. The Potency result in [4], in [6] and in assay [8] was “inactive” each time.
With `COc1ccc(NC(C)=O)cc1N`, the molecule was classed as inactive in [1], in assay [2] and in assay [3]. The Potency result in assay [4], in assay [6] and in assay [8] was “inactive” in each case.
On to `Cc1cc(C)c(C)cc1C`, for which the molecule was called inactive in [1], in assay [2], in assay [3], in assay [5], in assay [7] and in [9]. Further, the Potency entry in assay [4], in [6] and in assay [8] was “inactive” throughout.
Regarding `C[C@H]1C[C@H]2[C@@H]3CCC4=CC(=O)C=C[C@]4(C)[C@@]3(F)[C@@H](O)C[C@]2(C)[C@@]1(O)C(=O)CO`, the call in assay [1], in [2] and in [3] was inactive. Further, the Potency entry in assay [4], in [6] and in assay [8] was “inactive” in each case.
On to `Nc1ccccc1[N+](=O)[O-]`, for which the molecule was classed as inactive in assay [1], in assay [2], in assay [3], in assay [5] and in [7]. The Potency result in [4], in assay [6] and in [8] was “inactive” throughout.
Consider `Cc1ccc(N(C)C)cc1`, for which the call in assay [1], in [2] and in assay [3] was inactive. Further, the Potency entry in [4], in [6] and in assay [8] was “inactive” throughout.
With `CCCCCC(N)=O`, the molecule was called inactive in [1], in [2], in assay [3] and in assay [9]. Also, the Potency result in assay [4], in assay [6] and in [8] was “inactive” each time.
As to `O=C(CC(C(=O)OC1CCCCC1)S(=O)(=O)O)OC1CCCCC1` (configuration not stated), the call in assay [1], in [2], in assay [3], in [5] and in [7] was inactive. Moreover, the Potency entry in [4], in assay [6] and in [8] was “inactive” throughout.
On to `COc1ccc(Cl)cc1C(=O)NCCc1ccc(S(=O)(=O)NC(=O)NC2CCCCC2)cc1`, for which the call in assay [1], in assay [2], in [3], in assay [5] and in [7] was inactive. Also, the Potency result in assay [4], in assay [6] and in [8] was “inactive” each time.
With `CCCCN(CCCC)CCCC`, the call in assay [1], in [2], in assay [3], in assay [5], in assay [7] and in [9] was inactive. For the same molecule, the call in [10] was inactive. In addition, the Potency entry in assay [4], in assay [6] and in assay [8] was “inactive” throughout.
As to `CCCCCOC(C)=O`, the call in assay [1], in [2], in [3], in [5], in [7] and in assay [9] was inactive. In addition, in [10], the molecule was called inactive. Besides, the Potency result in [4], in [6] and in [8] was “inactive” in each case.
As for `Cc1cccc(O)c1`, the molecule was classed as inactive in assay [1], in assay [2] and in [3]. Besides, the Potency result in assay [4], in [6] and in assay [8] was “inactive” each time.
Regarding `c1ccc2c(c1)ccc1ccccc12`, the molecule was called inactive in assay [1], in assay [2], in assay [3], in assay [5], in [7] and in assay [9]. Further, the Potency result in assay [4], in assay [6] and in assay [8] was “inactive” throughout.
Consider `O=C(O)c1cc(C(=O)O)cc(S(=O)(=O)O)c1`, for which the outcome in [1], in assay [2], in assay [3], in assay [5] and in [7] was inactive. Besides, the Potency entry in [4], in assay [6] and in assay [8] was “inactive” each time.
Regarding `CC(O)COCC(C)O` (configuration not stated), the result in [1], in assay [2], in [3], in [5], in assay [7] and in assay [10] was inactive. The Potency entry in assay [4], in assay [6] and in assay [8] was “inactive” in each case.
For `CC(=O)c1ccccc1`, the call in assay [1], in assay [2] and in assay [3] was inactive. In addition, the Potency result in [4], in assay [6] and in [8] was “inactive” throughout.
`CSCCC=O`: the molecule was classed as inactive in assay [1], in assay [2], in assay [3], in [5], in [7] and in [9]. Moreover, the Potency result in assay [4], in assay [6] and in assay [8] was “inactive” each time.
For the molecule `ON=C1CCCCC1`, the result in [1], in assay [2], in assay [3] and in assay [9] was inactive. Further, the Potency result in assay [4] was “inactive and 43.6 µM (active)”. Moreover, the Potency result in [6] and in [8] was “inactive” each time.
Turning to `O=c1[nH]nnc2ccccc12`, the outcome in assay [1], in [2], in assay [3], in [5], in assay [7] and in assay [9] was inactive. Further, the result in assay [10] was inactive. For the same molecule, the Potency entry in assay [4], in assay [6] and in [8] was “inactive” throughout.
Take `O=c1[nH]c(=O)n([C@H]2CCCO2)cc1F`: the call in [1], in assay [2] and in [3] was inactive. For the same molecule, the Potency result in [4], in [6] and in assay [8] was “inactive” each time.
With `N[C@@H](Cc1cc(I)c(Oc2cc(I)c(O)c(I)c2)c(I)c1)C(=O)O`, the result in assay [1], in assay [2] and in [3] was inactive. The Potency entry in [4], in assay [6] and in assay [8] was “inactive” in each case.
In the case of `CCCCCCCCCC`, the outcome in [1], in assay [2], in [3], in [5], in [7] and in assay [9] was inactive. Besides, the molecule was classed as inactive in assay [10]. In addition, the Potency result in assay [4], in assay [6] and in assay [8] was “inactive” throughout.
As to `CN(C)CCCN`, the result in assay [1], in assay [2], in assay [3], in assay [5], in assay [7] and in assay [9] was inactive. For the same molecule, in [10], the molecule was called inactive. Further, the Potency result in [4], in assay [6] and in [8] was “inactive” throughout.
With `CC(=O)CC(=O)Nc1ccccc1`, the molecule was classed as inactive in assay [1], in assay [2], in assay [3], in assay [5], in assay [7] and in assay [9]. In addition, the outcome in assay [10] was inactive. The Potency result in assay [4], in [6] and in assay [8] was “inactive” each time.
